PubChem BioAssay AID1159580 (chemical genetic matrix, 2015)
“And” between values parts separate entries of the source, which are not always exact repeats. Equal values may be shown once. The campaign covered roughly 5,500 compounds. About 2,000 (36%) were called active. Roughly 18% stayed inconclusive and do not appear here. No stated cut-off is given here; in the data, active means normalized growth mostly below about 0.91 (no sharp cut-off); inconclusive means no clear call, values can overlap the other calls; inactive means mostly above about 0.92. Some of the results follow.

Assay: chemical genetic growth profiling, strain panel (AID 1159580);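 further: tested at 20 µM; growth read once vehicle control cultures reached saturation at 30 °C; 1 = growth at the plate median or of vehicle wells; lower values mean less growth of the strain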
Details: S. cerevisiae deletion strains, growth OD

Measured: normalized growth

COc1cc(O)c(C(=O)O)c(O)c1
inactive: locus YAL013W, strain DEP1, hits give low values 1 | locus YAL021C, strain ccr4, hits give low values 0.992 | locus YAL026C, strain drs2, hits give low values 0.995 | locus YAL030W, strain snc1, hits give low values 0.99 | locus YBL061C, strain skt5, hits give low values 1 | locus YBR009C, strain hhf1, hits give low values 1 | locus YBR021W, strain FUR4, hits give low values 1.02 | locus YBR023C, strain chs3, hits give low values 0.998 | locus YBR171W, strain sec66, hits give low values 0.971 | locus YBR229C, strain ROT2, hits give low values 0.995 | locus YBR231C, strain swc5, hits give low values 1 | locus YBR279W, strain paf1, hits give low values 0.998 | locus YCL011C, strain gbp2, hits give low values 0.988 | locus YCL016C, strain dcc1, hits give low values 0.991 | locus YCL029C, strain bik1, hits give low values 1.01 | locus YCL061C, strain MRC1, hits give low values 0.979 | locus YCL069W, strain vba3, hits give low values 0.99 | locus YCR088W, strain abp1, hits give low values 0.984 | locus YDL005C, strain med2, hits give low values 0.976 | locus YDL035C, strain GPR1, hits give low values 1.02 | locus YDL040C, strain nat1, hits give low values 0.999 | locus YDL074C, strain BRE1, hits give low values 1.02 | locus YDL101C, strain DUN1, hits give low values 1 | locus YDL134C, strain PPH21, hits give low values 1 | locus YDL185W, strain tfp1, hits give low values 0.949 | locus YDL192W, strain arf1, hits give low values 1.02 | locus YDR001C, strain nth1, hits give low values 0.98 | locus YDR069C, strain doa4, hits give low values 1.01 | locus YDR101C, strain arx1, hits give low values 1.01 | locus YDR137W, strain rgp1, hits give low values 0.974 | locus YDR150W, strain NUM1, hits give low values 1 | locus YDR159W, strain sac3, hits give low values 1.01 | locus YDR162C, strain NBP2, hits give low values 1.01 | locus YDR195W, strain ref2 0.987 | locus YDR297W, strain sur2, hits give low values 1 | locus YDR318W, strain mcm21, hits give low values 1.02 | locus YDR334W, strain swr1, hits give low values 0.999 | locus YDR335W, strain msn5, hits give low values 0.992 | locus YDR388W, hits give low values 1 | locus YDR392W, strain spt3, hits give low values 1.01 | locus YDR502C, strain sam2, hits give low values 0.998 | locus YEL003W, strain gim4, hits give low values 1 | locus YEL037C, strain rad23, hits give low values 0.985 | locus YEL061C, strain CIN8 (second series), hits give low values 0.981 | locus YEL061C, strain CIN8, hits give low values 1 | locus YER015W, strain faa2, hits give low values 0.99 | locus YER016W, strain bim1, hits give low values 0.989 | locus YER110C, hits give low values 1.02 | locus YER111C, strain swi4, hits give low values 0.987 | locus YER155C, strain BEM2 (second series), hits give low values 0.978 | locus YER155C, strain BEM2, hits give low values 0.987 | locus YER167W, strain BCK2, hits give low values 1.03 | locus YFR010W, strain ubp6, hits give low values 1.01 | locus YGL078C, strain dbp3, hits give low values 0.973 | locus YGL086W, strain mad1, hits give low values 1.01 | locus YGL167C, strain pmr1, hits give low values 0.989 | locus YGL173C, strain kem1, hits give low values 0.997 | locus YGL227W, strain vid30, hits give low values 0.982 | locus YGL240W, strain doc1, hits give low values 0.995 | locus YGL248W, strain PDE1, hits give low values 1.01 | locus YGL253W, strain hxk2, hits give low values 0.979 | locus YGR078C, strain PAC10, hits give low values 1.01 | locus YGR135W, strain pre9, hits give low values 1.01 | locus YGR229C, strain SMI1, hits give low values 1.02 | locus YGR252W, strain gcn5, hits give low values 1 | locus YHR013C, strain ard1, hits give low values 0.998 | locus YHR027C, strain rpn1, hits give low values 0.978 | locus YHR030C, strain SLT2, hits give low values 0.996 and 0.881 | locus YHR079C, strain IRE1 (second series), hits give low values 1.01 | locus YHR094C, strain hxt1, hits give low values 0.997 | locus YHR129C, strain ARP1, hits give low values 0.991 | locus YHR142W, strain chs7, hits give low values 1.01 | locus YHR200W, strain rpn10, hits give low values 1 | locus YIL066C, strain RNR3, hits give low values 0.993 | locus YIL073C, strain SPO22, hits give low values 1.09 | locus YIL125W, strain kgd1, hits give low values 0.979 | locus YIR030C, strain dcg1, hits give low values 1.01 | locus YJL092W, strain hpr5, hits give low values 0.966 | locus YJL095W, strain BCK1 (second series), hits give low values 0.998 | locus YJL095W, strain BCK1, hits give low values 1 and 0.914 | locus YJL115W, strain asf1, hits give low values 0.979 | locus YJL129C, strain trk1, hits give low values 1 | locus YJL134W, strain LCB3, hits give low values 0.993 | locus YJL154C, strain vps35, hits give low values 0.976 | locus YJL164C, strain tpk1, hits give low values 1.02 | locus YJL166W, strain qcr8, hits give low values 1 | locus YJL168C, strain set2, hits give low values 0.993 | locus YJL187C, strain SWE1 (second series), hits give low values 1.01 | locus YJL187C, strain SWE1, hits give low values 0.996 | locus YJR043C, strain POL32, hits give low values 1.04 | locus YJR066W, strain TOR1, hits give low values 0.841
active: locus YHR079C, strain IRE1, hits give low values 0.839
